This passage reports growth results from PubChem BioAssay (NCI).

Among the test systems are T-47D breast; BT-549 breast; MDA-MB-435 melanoma; SW-620 colon; MCF7 breast; HCT-116 colon; HCC-2998 colon; KM12 colon.
What all share (test): NCI-60 one-dose screen, 48 h (100 = growth as untreated, 0 = no growth, -100 = all killed)
What all share (conditions): 10 µM unless noted

About 83,000 compounds went through this panel and 20% of them were active in at least one assay; those are over-represented in the sample as a whole.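 Values shown are percent growth following 48 h exposure of cells in 96-well plates to a single concentration of compound; below 10 was considered active.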 Values without a mark were called inactive. Active and inactive are the calls of the source.

On to `CCN(CC)c1ccc(C(=C2C=CC(=[N+](CC)Cc3cccc(S(=O)(=O)O)c3)C=C2)c2ccc(N(CC)Cc3cccc(S(=O)(=O)O)c3)cc2)cc1`, for which the growth in the assay with T-47D breast is 8.92% (active); with BT-549 breast it was 46.6%; with MDA-MB-435 melanoma, 41.5%; in the assay with SW-620 colon, 22.9%; with MCF7 breast, 52.1%; in the assay with HCT-116 colon, 3.12% (active). For the same compound, the results for the growth in the assay on HCC-2998 colon and with KM12 colon were 21% and 3.78% (active), respectively.
For `CCCCCc1c(C)[nH]c(/C=C2\N=C(c3ccc[nH]3)C=C2Oc2ccc(Cl)cc2)c1C`, the growth was -38.1% [100 µM] (active) in the assay on T-47D breast; 0.41% [100 µM] (active) in the assay on BT-549 breast; -71.7% [100 µM] (active) in the assay with MDA-MB-435 melanoma; -31.7% [100 µM] (active) in the assay on SW-620 colon; -68.5% [100 µM] (active) in the assay with MCF7 breast; -89.8% [100 µM] (active) with HCT-116 colon. In addition, the growth was -17% [100 µM] (active) in the assay with HCC-2998 colon and -75.5% [100 µM] (active) in the assay with KM12 colon.
Regarding `CN(C)c1ccc(-n2nc3ccccc3n2)cc1`, the growth with T-47D breast is 78.4%; in the assay on BT-549 breast, 91.6%; in the assay with MDA-MB-435 melanoma, 100%; in the assay on SW-620 colon, 95.9%; with MCF7 breast it was 89.9%; in the assay on HCT-116 colon, 77%. Also, the growth in the assay with HCC-2998 colon is 75.3%; in the assay on KM12 colon, 108%.
On to `COc1cccc(N2CCN(c3cccc(C)n3)CC2)c1`, for which the growth is 115% in the assay with T-47D breast; 105% in the assay with BT-549 breast; 95.1% in the assay on MDA-MB-435 melanoma; 110% in the assay on SW-620 colon; 95.4% in the assay on MCF7 breast; 91% in the assay with HCT-116 colon. Moreover, the growth in the assay on HCC-2998 colon was 107%; in the assay with KM12 colon, 110%.
For `NS(=O)(=O)c1ccc(-n2ncc3c(N/N=C/c4ccccc4)ncnc32)cc1`, the growth in the assay on T-47D breast is 94.6%; with BT-549 breast, 113%; in the assay on MDA-MB-435 melanoma, 88.4%; in the assay on SW-620 colon, 94.6%; with MCF7 breast it was 91%; in the assay on HCT-116 colon, 83.2%. The growth with HCC-2998 colon was 74.7%; in the assay on KM12 colon, 102%.
As to `C[C@H]1c2cccc(O)c2C(O)=C2C(=O)[C@]3(O)C(O)=C(C(N)=O)C(=O)[C@@H](N(C)C)[C@@H]3[C@@H](O)[C@@H]21`, the growth is 53.1% with T-47D breast; 33.8% in the assay on BT-549 breast; 50.7% in the assay on MDA-MB-435 melanoma; 65.9% with SW-620 colon; 58.9% in the assay on MCF7 breast; 18.6% in the assay with HCT-116 colon. The growth in the assay with HCC-2998 colon was 27.1%; with KM12 colon, 54.1%.
As to `CC(=O)N1N=C(c2ccc3c(c2)OCO3)CC1c1c(C)nn(-c2ccccc2)c1N(C)Cc1ccccc1` (stereo not given), the growth with T-47D breast was 58.6%; in the assay on BT-549 breast, 85.2%; with MDA-MB-435 melanoma it was 90.7%; in the assay on SW-620 colon it was 85.9%; in the assay on MCF7 breast, 66.1%; in the assay on HCT-116 colon it was 57.3%. For the same compound, the values for the growth in the assay with HCC-2998 colon and in the assay on KM12 colon were 97.2% and 83.6%, respectively.
Consider `Cc1cc(C(=O)Nc2ccc3cc(CN4CCOCC4)ccc3n2)c(C)n1-c1ccccc1`, for which the growth in the assay with T-47D breast is -2.49% (active); with BT-549 breast, -1.74% (active); with MDA-MB-435 melanoma, 4.74% (active); in the assay with SW-620 colon it was 64.1%; with MCF7 breast, 7.41% (active); in the assay with HCT-116 colon, 29.4%. The growth in the assay on HCC-2998 colon was 50.8%; in the assay with KM12 colon, 11%.
On to `CC(NNC(=S)N1CCCCCC1)c1ccc2ccccc2n1` (stereo not given), for which the growth is 29.8% with T-47D breast; 66.6% with BT-549 breast; 40.6% in the assay on MDA-MB-435 melanoma; 36% with SW-620 colon; 16.5% in the assay on MCF7 breast; 26.5% in the assay on HCT-116 colon. Also, the growth in the assay with HCC-2998 colon is 36.6%; in the assay with KM12 colon, 34.9%.
Turning to `CCCCCc1c(C)[nH]c(/C=C2\N=C(c3ccc[nH]3)C=C2Oc2ccccc2)c1C`, the growth with T-47D breast is -61.1% [100 µM] (active); in the assay on BT-549 breast, -97.1% [100 µM] (active); with MDA-MB-435 melanoma it was -34.4% [100 µM] (active); in the assay with SW-620 colon it was -54% [100 µM] (active); with MCF7 breast, -100% [100 µM] (active); with HCT-116 colon, -4.84% [100 µM] (active). The growth is -91.6% [100 µM] (active) with HCC-2998 colon and -81.7% [100 µM] (active) with KM12 colon.
Take `CN(C)c1ncnc2c1ncn2C1CCCCO1` (stereo not given): the growth with T-47D breast was 105%; in the assay on BT-549 breast, 101%; in the assay on MDA-MB-435 melanoma, 111%; in the assay with SW-620 colon it was 106%; in the assay on MCF7 breast, 96.6%; with HCT-116 colon, 104%. Moreover, the growth in the assay with HCC-2998 colon is 96.7%; in the assay on KM12 colon, 112%.
`N#Cc1ncc(-c2ccc(C(F)(F)F)cc2)c(NC2CCCCCC2)n1`: the growth is 7.65% (active) with T-47D breast; 49.5% in the assay on BT-549 breast; 8.67% (active) with MDA-MB-435 melanoma; 19.9% in the assay with SW-620 colon; 14% in the assay with MCF7 breast; 15.6% in the assay with HCT-116 colon. Also, the results for the growth in the assay on HCC-2998 colon and in the assay with KM12 colon were 73.2% and 22.3%, respectively.
Regarding `COc1ccc(C2=NN(C(N)=S)C(c3ccc4c(c3)OCO4)C2)cc1` (stereo not given), the growth is 36.7% in the assay with T-47D breast; -2.03% (active) in the assay on BT-549 breast; 3.04% (active) with MDA-MB-435 melanoma; 1.46% (active) with SW-620 colon; 10.5% with MCF7 breast; 1.71% (active) in the assay with HCT-116 colon. Moreover, the results for the growth in the assay on HCC-2998 colon and with KM12 colon were -24.7% (active) and 2.57% (active), respectively.
In the case of `O=C1CNc2cc(Cl)ccc2N1`, the growth with T-47D breast was 99.5%; in the assay with BT-549 breast it was 97.7%; with MDA-MB-435 melanoma it was 114%; with SW-620 colon it was 105%; with MCF7 breast, 102%; in the assay with HCT-116 colon it was 104%. Moreover, the growth is 104% in the assay on HCC-2998 colon and 103% in the assay on KM12 colon.
In the case of `COc1ccc(N2CCN(CC(=O)N3CCN(c4nnc(-c5ccccc5)c(-c5ccccc5)n4)CC3)CC2)cc1`, the growth in the assay with T-47D breast is 20.1%; with BT-549 breast, 47.8%; in the assay with MDA-MB-435 melanoma it was 45.2%; in the assay with SW-620 colon, 54.6%; in the assay on MCF7 breast, 36.4%; in the assay with HCT-116 colon, 29.5%. Also, the growth with HCC-2998 colon is 62.4%; with KM12 colon, 37.2%.
